Assay [1] addresses T1, Aspartate--tRNA(Asp/Asn) ligase (Mycobacterium tuberculosis (strain ATCC 25618 / H37Rv)) (UniProt P9WFW3).
T1 sequence (whole entry): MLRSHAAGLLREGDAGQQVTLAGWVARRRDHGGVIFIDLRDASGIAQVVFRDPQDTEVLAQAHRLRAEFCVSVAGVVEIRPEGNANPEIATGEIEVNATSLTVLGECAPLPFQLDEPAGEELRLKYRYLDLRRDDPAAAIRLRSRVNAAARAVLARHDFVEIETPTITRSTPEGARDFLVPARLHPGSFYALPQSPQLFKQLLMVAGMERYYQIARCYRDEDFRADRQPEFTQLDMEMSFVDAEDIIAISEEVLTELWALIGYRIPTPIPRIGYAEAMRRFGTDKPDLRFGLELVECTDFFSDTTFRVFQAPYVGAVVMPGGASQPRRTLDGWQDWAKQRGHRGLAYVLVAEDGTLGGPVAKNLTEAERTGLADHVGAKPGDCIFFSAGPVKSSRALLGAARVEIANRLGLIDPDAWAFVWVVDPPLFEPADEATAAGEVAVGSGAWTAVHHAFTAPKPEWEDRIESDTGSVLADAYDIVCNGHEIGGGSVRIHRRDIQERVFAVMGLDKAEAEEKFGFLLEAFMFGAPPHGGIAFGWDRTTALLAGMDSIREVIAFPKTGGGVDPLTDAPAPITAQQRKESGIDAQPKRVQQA
The experiment in a line: Assay for Asp RNA synthetase-1 from Mycobacterium tuberculosis. Particulars: 30 µM. The arrangement: scale not given: direction of the effect not stated beside the values. It is filed as functional.

Assay [2] has as its target Shiga toxin 2 (Escherichia coli O157:H7) (UniProt P09385+P09386). As to the kind of experiment: E. coli 0.157:H7 Shiga Toxin SOP - stx2 screening assay. Type of assay: functional. The arrangement: scale not given: direction of the effect not stated beside the values. Particulars: 30 µM.

Drawing on ChEMBL document CHEMBL3988442, “University of Dundee, Small-Polar-MMV Screening Library” (2021), this text covers Percent Effect for 47 compounds.

Structures are written as SMILES.

In the case of `COCC(=O)N1CCC(c2cccc(Cc3ccc(F)cc3)n2)CC1`, the Percent Effect in assay [1] was 1.18%; in assay [2], -10.6%.
Take `c1cnn(Cc2cn3c(n2)CN(Cc2nccs2)CC3)c1`: the Percent Effect was -2.35% in assay [1] and -23.5% in assay [2].
With `Cc1ccc2c(n1)N(Cc1cccnc1)CCN(C(=O)C1CCC1)C2`, the Percent Effect in assay [1] was 14.8%; in assay [2], -15.2%.
On to `O=C(Cc1ccccc1)N1CCC2(CC(=O)N(c3ccsc3)C2)C1` (centres undefined), for which the values for the Percent Effect in assay [1] and in assay [2] were -3.62% and -10.4%, respectively.
As for `CNC(=O)[C@@]12CCO[C@@H]1CCN(Cc1scnc1C)C2`, the Percent Effect in assay [1] is -0.714%; in assay [2] it was -2.91%.
On the same counts, the results for `CNC(=O)c1cnc(/C=C/c2cc(OC)cc(OC)c2)s1` are 5.76% and -89.3%.
With `Cc1cnn(CC2CCCCN2Cc2cc(C)on2)c1` (centres undefined), the Percent Effect in assay [1] is -5.5%; in assay [2], -7.45%.
As for `COC(=O)c1ccccc1NC(=O)c1nc2ccccc2n(C)c1=O`, the Percent Effect in assay [1] is 2.38%; in assay [2], -9.47%.
In the case of `COc1ccc(CNCc2ccc(N3CCCCC3)nc2)cc1OC`, the Percent Effect is 1.06% in assay [1] and -82.1% in assay [2].
In the case of `Cc1noc(C)c1CNC(=O)N1CCC(C(O)c2ccccc2)CC1` (centres undefined), the Percent Effect was -2.1% in assay [1] and -19.9% in assay [2].
The corresponding values for `CCOc1cc(C)nc(N2CCN(C(=O)c3ccc[nH]3)CC2)n1` are -0.0874% and 29.4%.
The corresponding values for `CCc1nc(C)ncc1C(=O)N1CCCC(n2nc(C)nc2C)C1` (centres undefined) are -3.03% and 0.321%.
With `CC1CCN(S(=O)(=O)NCc2ccccc2Cn2cncn2)CC1`, the Percent Effect was -6.51% in assay [1] and 4.16% in assay [2].
The corresponding values for `Cc1nn(C)c(C)c1C1CCCN1C(=O)CCCn1cccn1` (centres undefined) are -2.95% and 10.6%.
On the same counts, the results for `CC(NC(=O)CCCOc1ccccc1Cl)c1ccncc1` (centres undefined) are 5.49% and -35%.
Turning to `Cn1ccnc1CN1CCC2(CC1)CN(CC1CC1)C(=O)CO2`, the Percent Effect in assay [1] was 2.11%; in assay [2], -17.7%.
The corresponding values for `CC(=O)c1cn(CCC(=O)NCCC(=O)O)c2ccccc12` are -4.27% and -25.1%.
For the compound `Cc1cc(CN2CCN(CC(O)C(C)(C)C)CC2)no1` (centres undefined), the Percent Effect in assay [1] was -13.9%; in assay [2], 0.649%.
In the case of `CS(=O)(=O)NC[C@]12COC[C@H]1CN(C(=O)c1ccccc1)C2`, the Percent Effect is -2.14% in assay [1] and -16.8% in assay [2].
Consider `CCc1nnc2n1CCN(Cc1csc(-c3ccsc3)n1)C2`, for which the Percent Effect was 1.89% in assay [1] and -7.29% in assay [2].
As for `O=C(C1CCOCC1)N1C[C@@H]2[C@@H](C1)OCC(=O)N2Cc1ccncc1`, the values for the Percent Effect in assay [1] and in assay [2] were -2.99% and -3.94%, respectively.
For the compound `Cn1ccc(C(=O)NCc2cccc(NC(=O)C3CCC3)c2)cc1=O`, the Percent Effect was -0.879% in assay [1] and -48% in assay [2].
On to `CNC(=O)[C@@]12CCO[C@@H]1CCN(S(=O)(=O)c1cccnc1)C2`, for which the Percent Effect in assay [1] worked out at 0.229%; in assay [2] it was 7.61%.
Consider `Cc1cccc(C(=O)NCc2ccc(S(N)(=O)=O)cc2)n1`, for which the results for the Percent Effect in assay [1] and in assay [2] were -0.577% and -16.4%, respectively.
`Cc1cc(C)n(C2CN(CC(O)c3ccc(F)cc3)C2)n1` (centres undefined): the Percent Effect in assay [1] amounted to 2.19%; in assay [2], 6.15%.
On to `O=C(CN1CCCC(O)C1)NC(=O)NCc1cccs1` (centres undefined), for which the values for the Percent Effect in assay [1] and in assay [2] were -0.0898% and -13.2%, respectively.
On the same counts, the results for `COCCNC(=O)[C@H]1C[C@@H]2CCN(Cc3ccoc3)C[C@H]2O1` are 3.35% and -3.8%.
Take `COc1ccc(C2=CCN(C(=O)C3CCCN(C(N)=O)C3)CC2)cc1` (centres undefined): the Percent Effect came out at 1.94% in assay [1] and 26.5% in assay [2].
Consider `CC(NC(=O)NCCCNS(C)(=O)=O)c1ccncc1` (centres undefined), for which the Percent Effect is -3.27% in assay [1] and -2.62% in assay [2].
On to `COCc1cccc(CNCc2c(C)nn(C)c2N(C)C)c1`, for which the Percent Effect in assay [1] worked out at 6.21%; in assay [2], 1.1%.
Take `CC(NC(=O)NCCCn1cncn1)c1ccccc1Cl` (centres undefined): the results for the Percent Effect in assay [1] and in assay [2] were 9.3% and -26.7%, respectively.
For `COCCN(Cc1ccoc1)C(=O)c1c(F)cccc1Cl`, the figures for the Percent Effect in assay [1] and in assay [2] were -3.31% and 5.86%, respectively.
For the compound `Cc1nccc(-c2cccc(NCC(=O)N3CCCCCCC3)c2)n1`, the results for the Percent Effect in assay [1] and in assay [2] were 1.07% and 18.8%, respectively.
Regarding `CCS(=O)(=O)c1ccccc1N1CCC(NC(C)=O)CC1`, the Percent Effect in assay [1] is -0.991%; in assay [2], 11.9%.
Turning to `CN1CCOC(CNCc2cccc(OCC(F)(F)F)c2)C1` (centres undefined), the Percent Effect in assay [1] is -2.34%; in assay [2] it was 2.68%.
Turning to `O=C1CC(c2cccnc2)c2c(c(C(=O)O)cn2-c2ccccc2)N1` (centres undefined), the Percent Effect in assay [1] is 4.82%; in assay [2], -6.55%.
Consider `CCCNC(=O)CCC(=O)Nc1ccc(-n2cncn2)c(F)c1`, for which the Percent Effect in assay [1] was -1.12%; in assay [2], 5.57%.
Turning to `CC(NC(=O)NCCNc1cnccn1)c1cccs1` (centres undefined), the Percent Effect in assay [1] was -0.971%; in assay [2] it was -34.6%.
On the same counts, the results for `CN(C)C(=O)N1CCc2c(CNc3ncccn3)cncc2C1` are 0.757% and -10.5%.
On to `CN(Cc1ccco1)C[C@H]1OC[C@@H]2CCN(Cc3nccs3)C[C@@H]21`, for which the Percent Effect in assay [1] was 4.31%; in assay [2], -45.7%.
In the case of `Cc1nc(C)n(CC2CCCN2CC(=O)NCCc2ccccc2)n1` (centres undefined), the Percent Effect in assay [1] was -7.16%; in assay [2], -6.86%.
As to `Cn1cc(NC(=O)N2CCC(c3ccccc3)CC2)ccc1=O`, the Percent Effect stood at 55% in assay [1] and 21.8% in assay [2].
With `c1cc(CN2CCN(Cc3cscn3)CC2)cs1`, the values for the Percent Effect in assay [1] and in assay [2] were 1.38% and 26.6%, respectively.
Consider `Cn1cc(C2CCCN2C(=O)CCCOc2ccc(F)cc2F)cn1` (centres undefined), for which the Percent Effect is -2.66% in assay [1] and 13.7% in assay [2].
For `CC(NC(=O)Cc1cccs1)c1nnc2n1CCCCC2` (centres undefined), the figures for the Percent Effect in assay [1] and in assay [2] were -4.69% and 5.32%, respectively.
`CC(C)N(Cc1cccc(F)c1)Cc1nc2c(cnn2C)c(=O)[nH]1`: the Percent Effect in assay [1] is -5.3%; in assay [2], -0.112%.
`CCc1ccc(S(=O)(=O)Nc2cc(C(=O)O)c(F)cc2F)s1`: the Percent Effect in assay [1] is -4.19%; in assay [2], -16.1%.
